# CTSL1 counter = cathepsin L1 inhibition, PFM18AAP counter-screen; recombinant F. hepatica cathepsin L1, Z-Leu-Arg-MCA fluorescence; inhibition, % at 5.96 µM; 300,000 compounds, 0.49% hits;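 active = inhibition above the mean of all tested compounds plus 3 SD, set per screening campaign, cut at about 17% in these data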;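 also: 0% = plate median of test compound wells and 100% = 1 µM Z-Phe-Ala-diazomethylketone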
# PAFAH2 inh = inhibitors of human PAFAH2 | recombinant PAFAH2, FP-rhodamine activity probe, fluorescence polarization | inhibition, % at 3.39 µM | 340,000 compounds, 0.99% hits | AID 492956;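 active = inhibition above the mean over all tested compounds plus 3 SD, cut at about 30% in these data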;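 also: inhibitors block probe labeling of enzyme so polarization drops; 0% = enzyme with DMSO and 100% = wells lacking PAFAH2 protein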
# PAFAH1B2 inh = inhibitors of human PAFAH1B2. inhibition, % at 3.39 µM. recombinant PAFAH1B2, FP-rhodamine activity probe, fluorescence polarization. P68402. 340,000 compounds, 1.2% hits;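 active = inhibition above the mean of all tested compounds plus 3 SD, cut at about 24% in these data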;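 also: 0% = enzyme with DMSO and 100% = wells lacking PAFAH1B2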
# Target sequence (P68402 whole entry, looked up): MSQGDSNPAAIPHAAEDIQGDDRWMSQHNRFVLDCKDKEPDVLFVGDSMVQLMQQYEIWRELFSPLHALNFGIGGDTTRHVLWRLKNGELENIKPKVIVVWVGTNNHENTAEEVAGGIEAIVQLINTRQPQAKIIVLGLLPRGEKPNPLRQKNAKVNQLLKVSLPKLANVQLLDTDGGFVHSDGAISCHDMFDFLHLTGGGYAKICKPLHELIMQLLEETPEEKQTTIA
# PAFAH1B3 inh = PAFAH1B3 (human) inhibition. Q15102. recombinant PAFAH1B3, FP-rhodamine probe, fluorescence polarization. inhibition, % at 3.39 µM. 340,000 compounds, 0.28% hits;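 active = inhibition above the screen-wide average of all tested compounds plus 3 SD, cut at about 25% in these data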;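 also: 0% = enzyme with DMSO only and 100% = wells lacking PAFAH1B3 protein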
# Target sequence (Q15102 whole entry, looked up): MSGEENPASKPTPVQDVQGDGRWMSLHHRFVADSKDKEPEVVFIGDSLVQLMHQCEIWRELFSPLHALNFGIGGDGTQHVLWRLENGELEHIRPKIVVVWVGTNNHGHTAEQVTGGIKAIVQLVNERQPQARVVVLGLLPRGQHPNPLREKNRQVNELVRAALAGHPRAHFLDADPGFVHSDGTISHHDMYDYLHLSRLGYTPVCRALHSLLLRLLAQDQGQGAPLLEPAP
# PP5 primary = blocks human protein phosphatase 5 activity. 320,000 compounds, 0.18% hits. purified PP5c, OMFP substrate fluorescence. P53041. inhibition, % at 6.7 µM;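 active = inhibition above the campaign's mean inhibition across all tested compounds plus 3 SD, cut at about 9.5% in these data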;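 also: 0% = DMSO only and 100% = 100 µM cantharidin control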
# pPAFAH FP inh = inhibitors of human plasma PAF acetylhydrolase (pPAFAH); Q13093; recombinant pPAFAH, FP-rhodamine probe fluorescence polarization; inhibition, % at 3.39 µM; 330,000 compounds, 1.5% hits;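 active = inhibition above the mean inhibition across the screen plus 3 SD, cut at about 25% in these data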;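 also: inhibitors block binding of the rhodamine activity-based probe so polarization drops; 0% = enzyme with DMSO and 100% = wells lacking pPAFAH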
# PAFAH2 FP conf = PAFAH2 (human) inhibition, confirmed | recombinant PAFAH2, FP-rhodamine activity probe, fluorescence polarization | shares compounds with PAFAH2 inh | 2,300 compounds, 65% hits | inhibition, % at 3.39 µM;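 active = mean inhibition over three repeats above a set limit taken from the earlier primary screen, cut at about 30% in these data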;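 also: inhibitor blocks binding of rhodamine activity probe so polarization falls; 0% = enzyme with DMSO and 100% = wells lacking PAFAH2 protein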
# * = called active by the depositor; . = not tested or not shown. Shown are actives, neighbours in structure and some others; about 3% of the full set was active somewhere.
SMILES,CTSL1 counter,PAFAH2 inh,PAFAH1B2 inh,PAFAH1B3 inh,PP5 primary,pPAFAH FP inh,PAFAH2 FP conf
O=C(NCc1nnc(SCC(=O)N2CCN(c3ccccc3)CC2)o1)c1c(F)cccc1F,-2,-6,-6,5,4,3,.
CC1CCCC(NC(=O)COC(=O)c2ccc(Cl)nc2)C1C (configuration not stated),.,33*,0,-7,-1,1,24
CN1CC(=O)N(CC(=O)Nc2cccc3ccccc23)C1=O,.,0,2,4,.,4,.
Cc1ccc(S(=O)(=O)N2CCOCC2)cc1NC(=O)COC(=O)c1cncc(Br)c1,.,6,-2,12,.,4,.
C[n+]1c(-c2ccccc2)cc2c(=Cc3ccccc3)c3ccccc3n21,.,59*,-5,20,.,.,15
C[C@@H]1O[C@@H](O[C@@H]2[C@@H](O)[C@H](OCCc3ccc(O)c(O)c3)O[C@H](CO)[C@H]2OC(=O)/C=C/c2ccc(O)c(O)c2)[C@H](O)[C@H](O)[C@H]1O,.,-1,10,6,.,2,.
Cc1cc(C(=O)OCC(=O)Nc2cccc([N+](=O)[O-])c2)c(C)o1,.,75*,5,2,.,4,78*
O=c1cc(CSc2ccccc2)[nH]c2ccccc12,2,0,9,-11,0,1,.
O=C(COC(=O)C1=COCCO1)Nc1ccc(Br)cc1Br,.,58*,-1,4,.,9,46*
CNS(=O)(=O)c1cccc(C(=O)OCC(=O)Nc2ccc(Cl)cn2)c1,-5,21,0,6,-2,6,.
CC(C)(C)NC(=O)NC(=O)COC(=O)c1cccc(NS(=O)(=O)c2ccc(F)c(F)c2)c1,-2,11,0,0,1,12,.
CCN(c1ccccc1)S(=O)(=O)c1ccc(Cl)c(NC(=O)COC(=O)c2ccc(Cl)c(N)c2)c1,3,40*,8,6,4,19,20
CN(C)S(=O)(=O)c1ccc(Cl)c(NC(=O)COC(=O)c2ccc(O)cc2)c1,-3,59*,2,7,-1,14,55*
O=C(CSc1nnc(-c2ccccc2)n1-c1ccccc1)c1cccs1,-3,43*,16,13,2,-4,29
O=c1cc(-c2ccc(F)cc2)[nH][nH]1,-1,3,1,7,2,1,.
O=C(COC(=O)c1ccccn1)NC1CCCCC1,-1,7,-1,5,1,6,.
CC(C)CNC(=O)c1cccc(NC(=O)c2ccc3c(c2)C(=O)N(C)C3=O)c1,-5,4,1,0,1,2,.
COCCCNC1=C(Cl)C(=O)c2ccccc2C1=O,4,0,6,9,2,2,.
CCCSc1ccc([C@@H]2[C@@H]3C(=O)N(C)C(=O)[C@@H]3[C@]3(C(=O)OC)CCCN23)cc1OC,1,8,3,-11,0,4,.
CNC[C@H]1Oc2ccc(NC(=O)Nc3ccccc3)cc2CC(=O)N([C@H](C)CO)C[C@H]1C,.,-7,4,-2,.,1,.
O=C(CC12CC3CC(CC(C3)C1)C2)NCC(=O)N1CCc2ccccc2C1,3,81*,12,9,1,10,71*
COc1ccc(C2CC(c3ccccc3)=NN2C(=O)COC(=O)c2cc(S(=O)(=O)N3CCOCC3)ccc2Cl)cc1 (configuration not stated),1,31*,-8,-15,6,-2,23
O=C(C1CC(Cl)CN1S(=O)(=O)c1ccc(Cl)cc1)N1CCOCC1 (configuration not stated),5,12,7,-3,-6,3,.
CCOC(=O)c1c(C)oc2cc(Br)c(O)c(Br)c12,1,43*,1,4,2,8,31*
CC(=O)NC12CC3CC(C1)CC(C(=O)OCC(=O)Nc1c(F)cccc1F)(C3)C2,.,0,3,2,0,0,.
SMILES,CTSL1 counter,PAFAH2 inh,PAFAH1B2 inh,PAFAH1B3 inh,PP5 primary,pPAFAH FP inh,PAFAH2 FP conf
COc1ccccc1CNC(=O)COC(=O)c1c[nH]c2ccccc12,.,33*,0,6,.,.,18
O=C(O)C(CCCCNS(=O)(=O)c1ccc(F)cc1)NS(=O)(=O)c1ccc(F)cc1 (configuration not stated),-4,16,10,6,1,9,.
COc1ccc(C(=O)COC(=O)/C=C/c2ccc(S(=O)(=O)Nc3cccc(S(N)(=O)=O)c3)cc2)cc1,-3,32*,2,3,2,-2,19
CCCC(C)NC(=O)COC(=O)c1cccc(NS(C)(=O)=O)c1 (configuration not stated),0,37*,2,1,-1,4,22
O=C1CS(=O)(=O)N(Cc2cccc(F)c2)c2ccc(Br)cc21,.,-5,3,-1,1,1,.
O=C(COC(=O)c1ccccc1)NC1CCCC1,-1,73*,8,6,-7,7,58*
CC1(NC(=O)NCCCCCCNC(=O)NC2(C)CCS(=O)(=O)C2)CCS(=O)(=O)C1 (configuration not stated),0,44*,-2,6,1,2,37*
COc1ccc(/C=C/C(=O)OCC(=O)NC2CCCC(C)C2C)cc1S(=O)(=O)N1CCOCC1 (configuration not stated),0,67*,2,-1,0,0,75*
C/C(=N\OC(=O)c1ccc(C)cc1)c1sc(C)nc1C,-3,55*,2,0,-1,24,43*
CC(=O)c1ccc(NC(=O)COC(=O)/C=C/c2cccs2)cc1,.,57*,9,5,.,-7,46*
O=C(O)c1ccc(C2Nc3ccccc3C(=O)N2Cc2ccccc2)cc1 (configuration not stated),-5,-15,5,12,1,-5,.
COc1ccccc1C(=O)NC(=O)COC(=O)Cn1cnc2c1c(=O)n(C)c(=O)n2C,-2,3,-1,10,-2,2,.
O=C(O)c1cccc(N/N=C/C2=C(Cl)c3cc(Cl)ccc3SC2)c1,.,36*,15,17,.,.,15
COc1ccc(CCNC(=O)COC(=O)c2sc(C)nc2C)cc1,.,23,1,0,1,8,.
CCN(CC)S(=O)(=O)c1cccc(NC(=O)COC(=O)C2=COCCO2)c1,.,30*,9,15,-1,6,11
C=CCn1c(=O)c2c(nc3n2CCCN3CCc2ccc(OC)c(OC)c2)n(C)c1=O,.,5,-3,6,.,.,.
CCOC(=O)c1c(-c2ccccc2)oc2ccc(OCC(=O)NNC(=O)CCC(=O)O)cc12,.,-3,3,4,.,.,.
CCc1nnc(NC(=O)CSc2nnc(-c3ccccc3NC(=O)c3ccccc3)o2)s1,1,34*,4,3,2,0,-3
CCOC(=O)/C(C#N)=C/Nc1ccccc1NS(=O)(=O)c1ccc(C)c(C)c1,-6,1,3,4,0,1,.
O=C(COC(=O)c1cccs1)Nc1cccc(S(=O)(=O)N2CCOCC2)c1,-5,64*,-3,4,0,3,63*
Cc1ccc([N+](=O)[O-])c(NC(=O)COC(=O)C2CC3CCCC(C2)C3=O)c1C (configuration not stated),3,34*,2,8,0,0,32*
O=C(O)C(c1ccccc1)C(O)c1ccc2c(c1)OCO2 (configuration not stated),.,1,7,3,.,.,.

# From PubChem
